The results in this text go back to PubChem BioAssay (NCATS).

Assay [1] has as its target Tumor necrosis factor (Homo sapiens) (UniProt P01375). Put plainly: qHTS assay to identify small molecules that stimulate Tumor Necrosis Factor-alpha (TNF-alpha) secretion (AID 651757; active = well fitted curve in the direction sought with a large enough effect in the signal ratio; the % refers to the signal ratio; also: 0% is about no effect). The method, boiled down: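 THP-1 cells were exposed to compounds for 17 hrs at 37 C, after which secreted TNF-alpha was measured by homogeneous HTRF (TR-FRET) using cryptate- and XL665-labeled anti-TNF-alpha antibodies, read after 3 hr at room temperature.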
Background: qHTS replaces the single test concentration by a dilution series.

Assay [2] addresses Peroxisome proliferator-activated receptor alpha (Homo sapiens) (UniProt Q07869). Nature of the assay: qHTS assay for small molecule agonists of the peroxisome proliferator-activated receptor alpha (PPARalpha) signaling pathway (AID 651778). Also: % of control where 0% means no effect. The note with it: PathHunter PPARalpha complementation, chemiluminescence, 6 h; max response: active compounds read high. The gist of the method: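 Cells plated at 2,000/well and held overnight at 37 C, 5% CO2, then compound added by pin tool for 6 hr; after PathHunter detection reagent and 60 min at room temperature, chemiluminescence from enzyme complementation was read.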

Assay [3] addresses Nuclear receptor ROR-gamma (Homo sapiens) (UniProt P51449). Put plainly: qHTS assay for small molecule antagonists of the retinoid-related orphan receptor gamma (ROR-gamma) signaling pathway (AID 651802). Also: series mostly up to about 92 µM; % is scaled to controls: 0 for no effect and ±100 for the full control effect; nearly all actives have a fitted effect of over 60% in size. The method, boiled down: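 CHO cells carrying TET-inducible ROR-gamma and an ROR response element–luciferase reporter were exposed to compound, then induced with doxycycline. After 16hr at 37C, luminescence was read; lower signal indicates antagonism.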

The nature of assay [4]: qHTS assay for small molecule agonists of the antioxidant response element (ARE) signaling pathway measured by Nrf2-dependant transcriptional activity (AID 720636; active = well fitted curve in the direction sought with a large enough effect in the repeat runs; an effect the other way counts as inactive or inconclusive;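 also: HepG2 cells with an ARE-driven luciferase reporter; % of control where 0% means no effect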). The method, boiled down: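 HepG2 ARE-luc reporter line, 1% dialyzed FBS; 6 hr attachment at 37 C, compound pinned in, 16 hr at 37 C/5% CO2; ONE-Glo, 30 min RT, luminescence read.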
Assay [5] can be described thus: qHTS assay for small molecule antagonists of the retinoid-related orphan receptor gamma (ROR-gamma) signaling pathway - cell viability counter screen (AID 720652; active = well fitted curve in the direction sought with a large enough effect in the repeat runs; an effect the other way counts as inactive or inconclusive;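 also: series mostly up to about 92 µM; compound exposure lasted 16 hr before ATP read; % is scaled to controls: 0 for no effect and ±100 for the full control effect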). The gist of the method:
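Counter screen in CHO cells carrying TET-inducible ROR-gamma and an ROR response element-luciferase reporter; cells plated 5 hr, compound pinned, doxycycline added, then 16 hr at 37 C. Viability read as intracellular ATP by CellTiter-Glo luminescence.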

Assay [6] in a line: qHTS Assay for Identifying Gametocytocidal Compounds (AID 743244). Also: potency is read from the fitted curve at half-maximal effect.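 As to max response: % is scaled to controls: 0 for no effect and ±100 for the full control effect; actives lower the fluorescent signal which means gametocytes are killed.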 Conditions: P. falciparum 3D7 stage III-V gametocytes, alamarBlue, 72 h; max response: active compounds read low. The method, boiled down:
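Using 20,000 stage III–V 3D7 gametocytes per well, compounds were incubated 72 h under 37 °C/5% CO2. Viability was then assessed by 24 h alamarBlue reduction, measured fluorometrically at 525/598 nm.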

Assay [7] addresses Tyrosine-protein kinase Yes (Homo sapiens) (UniProt P07947). Nature of the assay: qHTS for small molecule inhibitors of Yes1 kinase: Primary Screen (AID 686947).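 Also: plate controls were DMSO with enzyme for no effect and no-enzyme DMSO wells for full effect; nearly all actives have a fitted effect of over 60% in size.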 The gist of the method: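 ADP-Glo luminescence readout; final 4 nM Yes1, 0.1 mM ATP, 0.3 mg/mL poly(E4Y), Tris pH 7.5, MgCl2, DTT, Brij-35. 20 min compound preincubation, 60 min reaction at RT. Normalized to DMSO wells with and without enzyme.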

Assay [8] can be described thus: qHTS for small molecule inhibitors of Yes1 kinase: Counter Assay (AID 686950).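 Also: no kinase present so only ADP-Glo detection of a fixed ADP amount is tested; luminescence from ADP-Glo reporting ADP in a fixed ATP and ADP mixture; series mostly up to about 77 µM; 0% = DMSO wells with ATP plus ADP and -100% = ATP-only wells without ADP.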 The method, boiled down: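 Enzyme-free ADP-Glo interference check: compounds were preincubated 20 min in buffer, then an ATP/ADP mix (0.08 mM ATP, 0.02 mM ADP final) was added for 60 min at room temperature before two-step ADP-Glo luminescence detection.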
Assay [9] addresses Arylsulfatase A (Homo sapiens) (UniProt P15289). Put plainly: qHTS screen for enhancers of Arylsulfatase A (ASA1): LOPAC Validation Assay (AID 720538). The note with it: outcome: dose series up to 57.5 µM. The gist of the method: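 MLD patient fibroblasts (SV40, ASA-I179S), 1536-well; adhere 6 hrs; cpd 48h, 37 degree C, 5% CO2; pNCS 0.5mM final in lysis buffer, 14h RT; stop 1N NaOH final; fluor. Ex525/Em598.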

A short description of assay [10]: qHTS for compounds that reverse cellular toxicity of Amyloid beta (A-beta) peptide in yeast: LOPAC Validation Assay (AID 720559).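 Also: plate controls were DMSO for no effect and equimolar ferric chloride plus clioquinol rescue for full effect.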 The method, boiled down: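 Medium dispensed, compounds pinned, A-beta yeast suspension added; plates held at 30 C for 48 hr; absorbance measured at 600 nm to gauge growth; values scaled between DMSO and FeCl3/clioquinol (equimolar) controls.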

A short description of assay [11]: qHTS for Activators of Parkin Expression: LOPAC Validation Assay (NLuc Reporter) (AID 720572). The method, boiled down: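 Neuronal line stably carrying a FLuc/NLuc coincidence reporter under the Parkin promoter, seeded 24 h, then dosed in 7-point series for 24 h at 37 C. NLuc luminescence read after FLuc; normalized to DMSO and positive control (100%).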
Assay [12] can be described thus: qHTS for Activators of Parkin Expression: LOPAC Validation Assay (FLuc Reporter) (AID 720573). The method, boiled down: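 Cells seeded, 24 h; compounds pinned, 7-pt dose response; 24 h at 37 C/5% CO2; volume reduced; FLuc reagent 10 min RT; luminescence read. Normalization: DMSO = 0, positive control = 100%.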
The target in assay [13] is T1, Hexokinase-4 (Homo sapiens) + Glucokinase regulatory protein (Homo sapiens) (UniProt P35557+Q14397). Put plainly: qHTS assay for inhibitors of recombinant human GCK-GKRP interaction: Diaphorase-coupled assay (AID 743205). The method, boiled down: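 25 mM Hepes pH 7.6, 5 mM glucose, 0.4 mM ATP, 4 U/ml G6PDH; 10 nM each GST-GCK/FLAG-GKRP. Kinetic fluorescence read, 1/min × 30 min. Normalized: DMSO ± enzyme = max/min.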

Assay [14] has as its target T1, Hexokinase-4 (Homo sapiens) + Glucokinase regulatory protein (Homo sapiens). Put plainly: qHTS assay for inhibitors of recombinant human GCK-GKRP interaction: ADP-Glo assay (AID 743206).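 Also: plate controls were DMSO plus enzyme for no effect and no enzyme for full effect.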 The gist of the method:
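GST-GCK and FLAG-GKRP (15 nM each in the dispensed mix, with 2 uM S6P) react with 0.4 mM ATP and 5 mM glucose (final) in Hepes pH 7.6 for 60 min at room temperature. ADP is measured by ADP-Glo luminescence.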

The target is the same in assay [15]. Put plainly: qHTS assay for inhibitors of recombinant human GCK-GKRP interaction: HTRF assay (AID 743207).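 Also: 0% = DMSO with GCK present and -100% = DMSO wells lacking GCK.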 The gist of the method:
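5 nM GST-GCK + 5 nM FLAG-GKRP + 2 uM S6P, pH 7.1 buffer (25 mM Hepes, 2 mM MgCl2, 25 mM KCl, 1 mM DTT, Tween/BSA); pin-transferred cpd; anti-FLAG XL665/anti-GST K; 60 min RT; HTRF.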

Assay [16] can be described thus: qHTS assay for small molecule disruptors of the mitochondrial membrane potential - 5 hr assay (AID 651755; calls by dose curve; also: nearly all actives have a fitted effect of over 40% in size; also: potency is read from the fitted curve at half-maximal effect). The method, boiled down:
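HepG2 cells, attached overnight at 37C, were exposed to compound or DMSO for 5 hr at 37C, 5% CO2. Mito-MPS dye was then added for 30 min, and fluorescence read at 490/535 nm (monomers) and 540/590 nm (aggregates).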

A short description of assay [17]: qHTS assay for environmental chemicals that activate the Aryl hydrocarbon Receptor (AhR) signaling pathway (AID 651777). Also: % of control where 0% means no effect; nearly all actives have a fitted effect of over 15% in size. The note with it: 1A2-DRE human hepatoma cells, luciferase, 24 h; active compounds read high. The method, boiled down: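 Luminescence read-out: One-Glo added for 30 min at RT after 24 hr compound treatment (37 C, 5% CO2) of human hepatoma cells expressing a DRE/CYP1A2 promoter–luciferase reporter; increased signal indicates AhR activation.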

The nature of assay [18]: qHTS assay to identify small molecules that stimulate interleukin-8 (IL-8) secretion (AID 651758; active = well fitted activation curve with a large enough effect in the signal ratio; the % refers to the signal ratio; also: 0% is about no effect). The method, boiled down: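 THP-1, 2000 cells/well; cpd 16 h, 37 C; add cryptate + XL665 anti-IL-8 Abs; RT 1-3 h; TR-FRET read.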

“And” between values parts separate entries of the source, which are not always exact repeats. Equal entries are not always repeated. Values without a mark were called inactive. Inconclusive results are not listed. The source made the active and inactive calls. Unless noted, calls follow the shape of the dose curve; as a rule, active = well fitted curve in the direction sought with a large enough effect; inconclusive = small, poorly fitted or top-dose-only effect, or another doubt; inactive = no such curve, though single readings can be large; an effect the other way counts as inactive or inconclusive.

T1 sequence (P35557 whole entry, looked up): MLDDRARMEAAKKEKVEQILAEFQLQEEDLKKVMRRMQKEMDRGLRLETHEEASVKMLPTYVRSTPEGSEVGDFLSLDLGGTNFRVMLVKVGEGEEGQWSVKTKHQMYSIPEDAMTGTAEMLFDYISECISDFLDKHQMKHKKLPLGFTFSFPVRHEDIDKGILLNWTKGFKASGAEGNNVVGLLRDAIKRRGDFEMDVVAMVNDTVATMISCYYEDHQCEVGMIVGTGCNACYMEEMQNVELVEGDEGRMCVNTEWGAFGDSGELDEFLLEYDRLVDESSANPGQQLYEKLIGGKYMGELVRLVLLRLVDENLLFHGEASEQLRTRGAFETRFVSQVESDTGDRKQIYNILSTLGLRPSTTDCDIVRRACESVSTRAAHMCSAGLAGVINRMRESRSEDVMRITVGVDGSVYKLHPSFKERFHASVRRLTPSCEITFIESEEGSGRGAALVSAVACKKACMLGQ
T1 sequence (Q14397 whole entry, looked up): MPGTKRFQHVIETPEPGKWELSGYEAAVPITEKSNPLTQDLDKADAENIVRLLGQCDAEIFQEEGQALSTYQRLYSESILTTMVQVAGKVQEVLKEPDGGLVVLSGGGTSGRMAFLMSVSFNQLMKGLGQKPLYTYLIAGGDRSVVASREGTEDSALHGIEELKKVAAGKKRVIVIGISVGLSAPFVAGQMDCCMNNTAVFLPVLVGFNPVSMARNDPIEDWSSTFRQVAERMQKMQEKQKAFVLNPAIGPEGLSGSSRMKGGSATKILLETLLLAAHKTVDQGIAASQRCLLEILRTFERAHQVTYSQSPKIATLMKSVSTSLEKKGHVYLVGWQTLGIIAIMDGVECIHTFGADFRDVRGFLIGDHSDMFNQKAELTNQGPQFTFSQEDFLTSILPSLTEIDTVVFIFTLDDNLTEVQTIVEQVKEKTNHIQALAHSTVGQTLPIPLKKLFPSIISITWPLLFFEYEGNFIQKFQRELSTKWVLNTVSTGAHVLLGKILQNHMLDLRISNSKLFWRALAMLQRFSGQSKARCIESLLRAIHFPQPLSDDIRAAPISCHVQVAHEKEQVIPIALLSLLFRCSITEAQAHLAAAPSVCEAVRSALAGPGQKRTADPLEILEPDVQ
Sequence of Tumor necrosis factor (Homo sapiens) (P01375 whole entry, looked up): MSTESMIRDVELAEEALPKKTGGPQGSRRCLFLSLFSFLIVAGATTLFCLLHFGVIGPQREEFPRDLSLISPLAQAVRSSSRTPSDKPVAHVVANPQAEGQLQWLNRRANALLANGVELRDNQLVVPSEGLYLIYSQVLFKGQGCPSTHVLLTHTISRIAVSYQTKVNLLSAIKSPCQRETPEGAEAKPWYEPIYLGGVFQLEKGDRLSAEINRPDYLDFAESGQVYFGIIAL
Sequence of Nuclear receptor ROR-gamma (Homo sapiens) (P51449 whole entry, looked up): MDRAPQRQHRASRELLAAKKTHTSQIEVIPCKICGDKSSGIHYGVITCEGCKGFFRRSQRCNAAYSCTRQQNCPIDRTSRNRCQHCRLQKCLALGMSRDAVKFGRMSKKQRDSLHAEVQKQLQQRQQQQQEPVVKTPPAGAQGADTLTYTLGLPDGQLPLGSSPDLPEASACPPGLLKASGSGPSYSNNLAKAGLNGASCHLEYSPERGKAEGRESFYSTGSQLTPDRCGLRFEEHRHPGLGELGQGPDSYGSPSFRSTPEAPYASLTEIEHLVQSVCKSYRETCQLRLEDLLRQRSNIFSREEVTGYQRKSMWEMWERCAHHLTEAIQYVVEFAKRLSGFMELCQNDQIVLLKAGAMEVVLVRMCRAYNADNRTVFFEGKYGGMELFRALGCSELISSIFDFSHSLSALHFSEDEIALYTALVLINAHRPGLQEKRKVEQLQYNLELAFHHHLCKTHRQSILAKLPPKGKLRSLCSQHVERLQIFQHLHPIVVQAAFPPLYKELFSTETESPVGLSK
Sequence of Peroxisome proliferator-activated receptor alpha (Homo sapiens) (Q07869 whole entry, looked up): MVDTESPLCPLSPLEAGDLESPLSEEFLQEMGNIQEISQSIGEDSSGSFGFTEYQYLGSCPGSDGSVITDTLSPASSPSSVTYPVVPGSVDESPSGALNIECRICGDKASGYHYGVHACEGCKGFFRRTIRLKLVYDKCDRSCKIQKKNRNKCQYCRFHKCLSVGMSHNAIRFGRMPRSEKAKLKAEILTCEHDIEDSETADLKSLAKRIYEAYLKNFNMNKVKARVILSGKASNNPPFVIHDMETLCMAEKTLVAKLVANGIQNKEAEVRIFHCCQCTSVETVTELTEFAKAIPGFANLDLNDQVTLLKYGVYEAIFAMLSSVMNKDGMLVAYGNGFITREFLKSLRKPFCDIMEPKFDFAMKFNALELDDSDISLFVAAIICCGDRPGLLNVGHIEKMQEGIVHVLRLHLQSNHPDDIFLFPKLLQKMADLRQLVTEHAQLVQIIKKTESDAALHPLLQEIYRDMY
Sequence of Arylsulfatase A (Homo sapiens) (P15289 whole entry, looked up): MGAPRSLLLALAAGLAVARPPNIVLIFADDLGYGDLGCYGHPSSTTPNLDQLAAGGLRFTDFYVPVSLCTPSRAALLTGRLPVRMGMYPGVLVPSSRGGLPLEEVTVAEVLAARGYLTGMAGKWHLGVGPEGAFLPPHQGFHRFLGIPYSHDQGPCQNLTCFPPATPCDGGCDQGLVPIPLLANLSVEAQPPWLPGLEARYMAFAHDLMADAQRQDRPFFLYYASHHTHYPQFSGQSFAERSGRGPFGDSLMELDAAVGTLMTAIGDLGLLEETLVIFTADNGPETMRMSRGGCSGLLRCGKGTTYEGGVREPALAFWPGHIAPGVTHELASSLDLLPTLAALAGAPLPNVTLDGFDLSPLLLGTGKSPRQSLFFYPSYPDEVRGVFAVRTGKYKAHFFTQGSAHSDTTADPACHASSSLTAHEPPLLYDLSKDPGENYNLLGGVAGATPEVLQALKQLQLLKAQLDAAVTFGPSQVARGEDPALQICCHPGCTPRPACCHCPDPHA
Sequence of Tyrosine-protein kinase Yes (Homo sapiens) (P07947 whole entry, looked up): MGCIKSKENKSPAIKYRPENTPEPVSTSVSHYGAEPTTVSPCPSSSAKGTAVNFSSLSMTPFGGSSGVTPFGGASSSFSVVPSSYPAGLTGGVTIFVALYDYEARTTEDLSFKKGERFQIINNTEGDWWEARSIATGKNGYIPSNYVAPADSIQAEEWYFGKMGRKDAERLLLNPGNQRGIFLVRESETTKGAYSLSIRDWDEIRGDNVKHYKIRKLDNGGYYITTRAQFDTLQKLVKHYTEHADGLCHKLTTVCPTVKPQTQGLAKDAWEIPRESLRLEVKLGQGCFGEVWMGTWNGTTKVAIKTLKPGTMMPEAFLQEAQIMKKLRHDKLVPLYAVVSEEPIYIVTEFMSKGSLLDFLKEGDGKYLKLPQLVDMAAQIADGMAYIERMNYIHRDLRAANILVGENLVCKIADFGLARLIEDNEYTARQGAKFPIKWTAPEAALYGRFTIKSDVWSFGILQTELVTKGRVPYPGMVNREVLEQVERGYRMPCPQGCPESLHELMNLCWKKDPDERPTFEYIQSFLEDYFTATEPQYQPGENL

Regarding `CC1=NN(c2ccccc2)C(=O)C1`, the outcome in assay [1] and in [4] was inactive. The max response in assay [2] was -0.816% and -5.33%; in [6], -1.13%. Moreover, the Potency entry in assay [3] and in assay [5] was “inactive” each time.
As to `COc1cc2nc(N3CCCN(C)CC3)nc(NC3CCN(Cc4ccccc4)CC3)c2cc1OC`, the compound was called inactive in assay [7], in assay [8], in [9], in assay [10], in assay [11] and in assay [12]. The outcome in assay [13], in assay [14] and in [15] was inactive. Besides, in assay [6], the Potency is 1.18 µM (active).
As for `COc1ccc2cc3[n+](cc2c1OC)CCc1cc2c(cc1-3)OCO2`, the Potency in [16] is 9.44 µM (active). The max response in assay [2] was -3.31%. The Potency result in [3] and in assay [5] was “inactive” throughout. Besides, the compound was called inactive in [4].
Turning to `Cc1noc(NS(=O)(=O)c2ccc(N)cc2)c1C`, the outcome in assay [1] and in [4] was inactive. Besides, the activation in [17] is 0.11% and 1.55%. The max response in assay [2] is 0.0609% and -2.74%; in assay [6], -10.4% and -5.26%. Further, the Potency result in assay [5] was “inactive”.
Consider `Nc1nc(N)c2nc(CNc3ccc(C(=O)NC(CCC(=O)O)C(=O)O)cc3)cnc2n1` (stereo not given), for which the activation in assay [17] was -4.32%. Further, the max response in assay [2] is -1.16%; in assay [6], 32.7%. For the same compound, the compound was classed as inactive in assay [10], in assay [11], in [12], in assay [4], in assay [13] and in assay [14]. In addition, the result in assay [15] was inactive.
As for `O=C(N[C@H](CO)[C@H](O)c1ccc([N+](=O)[O-])cc1)C(Cl)Cl`, the Potency result in assay [16], in assay [3] and in assay [5] was “inactive” throughout. In addition, the call in assay [1] and in assay [4] was inactive. The activation in assay [17] was 2.18% and 1.42%. Moreover, the max response was 0.618% and -1.35% in assay [2]; -4.26% and -6.91% in assay [6].
`Cc1ncc([N+](=O)[O-])n1CCO`: the result in [18] and in assay [4] was inactive. For the same compound, the activation in assay [17] was -0.201%. Besides, the results for the max response in [2] and in [6] were -0.879% and -1.29%, respectively. Further, the Potency result in assay [3] and in assay [5] was “inactive” each time.
For `NC(=O)c1cccc(N)c1`, the outcome in assay [9], in [10], in [11], in assay [12], in [13] and in [14] was inactive. Further, in assay [15], the result was inactive. In [6], the max response was 25.5%.
